Test results as given in PubChem BioAssay AID1117319 (Southern Research Institute, 2015).
Values joined by “and” are separate entries in the source; they are usually repeats but may differ in a detail not shown here. Equal values may be shown once. In all, about 260,000 compounds went through this assay and about 1,500 (0.58%) were called active. Inconclusive results (about 5%) are left out.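 The calls were made as follows: active = inhibition above a set limit at one or more doses, reproduced on every date tested; inconclusive = results disagree between test dates, or hit never tested in dose response; inactive = the rest.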 A selection follows. Entries with a potency or affinity are not part of this list.

biological target: Virion infectivity factor (Human immunodeficiency virus type 1 group M subtype B (isolate BH10)) + Virion infectivity factor (Human immunodeficiency virus type 1 group M subtype B (isolate BRU/LAI)) + Virion infectivity factor (Human immunodeficiency virus type 1 group M subtype B (isolate PCV12)) + Virion infectivity factor (Human immunodeficiency virus type 1 group M subtype B (isolate HXB2)) + DNA dC->dU-editing enzyme APOBEC-3G (Homo sapiens) (UniProt P69720+P69721+P69722+P69723+Q9HC16); experiment: inhibitors of Vif binding to APOBEC3G peptide, primary screen, biochemical, TR-FRET, GST-Vif 1-94, biotin-A3G peptide, dose response retest (AID 1117319); settings: hits give high values;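 also: Vif residues 1-94 fused to GST binding biotinylated APOBEC3G peptide 110-148; 0% = full assay without inhibitor and 100% = GST in place of GST-Vif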

inhibition, inactive:
CC(/C=N/NC(=O)Cc1cccs1)=C\c1ccco1 12.2%
C/C(=N\NC(=O)Cc1cccn1C)c1ccco1 20.2%
CC(=O)Nc1ccc2c(c1)nc(C)n2-c1ccccc1 -9.18%
O=C1C[C@@H](c2ccc(O)cc2)Oc2cc(O)cc(O)c21 2.93%
O=C1CC(c2ccc(O)cc2)Oc2cc(O)cc(O)c21 (configuration not stated) 10.3%
Cc1n[nH]c(C)c1S(=O)(=O)N(C)Cc1ccco1 0%
Cc1noc(C)c1COc1ccc(C(=O)OCC(=O)N2CC(=O)Nc3ccccc32)cc1 2.4%
CCC(=O)c1ccc(OCC(=O)OCC(=O)N2c3ccccc3NC(=O)C2(C)C)cc1 0.69%
CS(=O)(=O)N(CC(=O)N1CCCCCC1)c1ccc2c(c1)OCCO2 0.11%
CCC(=O)Nc1nc2ccc([N+](=O)[O-])cc2s1 1.71%
COc1ccc(C)cc1NC(=O)NCc1ccc(F)cc1 7.92%
COc1ccc(OC)c(NC(=O)NCc2cccnc2)c1 -1.39%
O=C(CCNC(=O)c1ccc(Cl)cc1)NCc1ccccc1Cl -1.5%
COc1cccc(-c2c3c([nH]c(=O)c2C#N)CCc2cc(OC)ccc2-3)c1 -2.14%
CCCCN1CC(COCc2ccccc2)Oc2cc(Br)ccc2S1(=O)=O (configuration not stated) -3.27%
CCC(C(=O)OCC(=O)Nc1ccc(C(N)=O)cc1)c1ccccc1 (configuration not stated) -11.4%
CCC(C(=O)OCC(=O)Nc1ccc(F)cc1)c1ccccc1 (configuration not stated) 11.7%
CCSc1nnc(NC(=O)[C@@H](NC(=O)c2ccccc2F)C(C)C)s1 -8.51%
Cc1c(Cl)ccc2c1NC(=O)[C@]21[C@@H]2C(=O)N(Cc3ccccc3)C(=O)[C@@H]2[C@@H]2CCCN21 2.38%
Cc1cc(Cl)c2c(c1)[C@]1(C(=O)N2)[C@@H]2C(=O)N(Cc3ccccc3)C(=O)[C@@H]2[C@@H]2CCCN21 28.3%
O=C(Cc1n[nH]c(=O)c2ccccc12)OCC(=O)c1ccc(F)c(F)c1 -13.4%
Cc1cc(NC(=O)Nc2ccc(F)cc2F)n(C)n1 -0.16%
C#CCN(C[C@H]1[C@H](OC(=O)Nc2c(C)noc2C)[C@H](OC(=O)Nc2c(C)noc2C)C[C@@H](C(=O)OC)[C@H]1C(=O)OC)S(=O)(=O)c1ccc(C)cc1 1.23%
COc1ccccc1C(=O)N(CCN(C)C)c1nc2cc(C)cc(C)c2s1 -1.26%
Cc1nc(NC(=O)COC(=O)/C=C/c2ccco2)c(Cl)cc1Cl 20.2%
Cc1c(Cl)cnc(NC(=O)COC(=O)/C=C/c2ccco2)c1Cl 19.7%
CCC1CCCCN1C(=O)CSc1nnc(N)s1 (configuration not stated) -4.63%
O=C(NCC(c1ccco1)N1CCc2ccccc2C1)c1ccc(F)cc1 (configuration not stated) -9.45%
O=C(/C=C/c1ccco1)NCCc1ccccc1 0.33%
COc1ccc(CCNC(=O)/C=C/C(=O)O)cc1 14.3%
CCC1(C)Cc2nc3sc(C(=O)O)c(N)c3cc2CO1 (configuration not stated) 32.8%
CC1(C)Cc2nc3sc(C(=O)NCCCO)c(N)c3cc2CS1 -0.06%
COc1ccc(-c2ccc3c(c2)C2CC3CCN2C(=O)C(C)(C)C)cc1 (configuration not stated) -6.26%
COc1ccc(Cc2nnc(SCC(=O)NC(C)c3ccccc3)o2)cc1 (configuration not stated) 8.9%
CCOC(=O)C1(C)NC(c2ccco2)C2C(=O)N(C)C(=O)C21 (configuration not stated) 2.73%
CCOC(=O)C1(CC)NC(c2ccco2)C2C(=O)N(CC)C(=O)C21 (configuration not stated) 0.75%
CCOc1ccccc1NC(=O)c1cc2ccccc2oc1=O 5.96%
O=C(Nc1ccccc1)c1ccccc1N=Cc1ccccc1O -0.3%
O=c1[nH][nH]cc1C=Nc1ccccc1O 1.21%
Cc1cccc(NC(=O)Cn2cnc3c(oc4ccccc43)c2=O)c1 4.28%
CCCCn1c(SCC(N)=O)nnc1-c1ccco1 3.37%
c1ccc(OCCCCN2CCOCC2)cc1 16.5%
CCOC(=O)N1CC=C2C(C#N)=C(N)C(C#N)(C#N)[C@H](c3ccsc3)[C@H]2C1 9.32%
CC(C)(C)OC(=O)N1CC=C2C(C#N)=C(N)C(C#N)(C#N)C(c3cccs3)C2C1 (configuration not stated) 5.47%
CC1CCN(c2nnc(NC(=O)Cn3c(=O)oc4ccccc43)s2)CC1 4.48%
COC(=O)c1c(S(=O)(=O)N2CCOCC2)c(C)n(C)c1C 2.63%
Cc1cn([C@H]2C[C@H](O)[C@@H](CNCc3ccccc3)O2)c(=O)[nH]c1=O -4.57%
CC1CN(C(=O)c2ccn(C)n2)CC(C)O1 (configuration not stated) -6.54%
O=C1CS/C(=N/N=C/c2ccco2)N1Cc1ccc(F)cc1 10.9%
CC(c1ccccc1)C1CC(=O)N(Cc2ccco2)C1=O (configuration not stated) 1.07%
O=C(CN1C(=O)C(=O)N(Cc2ccco2)C1=O)NC1CCCCC1 10.2%
O=C(CN1CCN(Cc2ccccc2)CC1)N/N=C\C=C/c1ccco1 29.4%
O=C1c2ccccc2C(=O)N1Cc1ccco1 6.23%
CC1S/C(=N/N=C/c2ccco2)N(Cc2ccc(F)cc2)C1=O (configuration not stated) 2.84%
CC1S/C(=N/N=C/c2ccco2)N(Cc2ccccc2)C1=O (configuration not stated) 4.75%
O=C1C2C3CCC(C3)C2C(=O)N1Cc1ccco1 (configuration not stated) -17.6%
O=c1cc(NCCc2ccccc2)c2ccccc2o1 -9.21%
Cc1ccc(OCCNC(=O)CNC(=O)c2ccccc2Cl)cc1 -0.63%
Cc1cc(C)c(S(=O)(=O)N2CCCC(C(=O)NCCC3=CCCCC3)C2)c(C)c1 (configuration not stated) 9.17%
O=C(N=C1SC2CS(=O)(=O)CC2N1Cc1ccccc1)C1CC1 (configuration not stated) -2.49%
COc1ccc(CNc2nc(NCc3ccc(OC)c(OC)c3)n(C(=O)c3cccs3)n2)cc1OC 13.3%
COc1ccc(CN2CCNC(=O)C2CC(=O)N(Cc2nccn2C)C(C)C)c(OC)c1 (configuration not stated) -0.6%
CC(C)N(Cc1nccn1C)C(=O)CC1C(=O)NCCN1Cc1ccc(F)c(F)c1 (configuration not stated) -8.55%
Cc1ccc(SCCOCCN2CCc3ccccc3C2)cc1 -8.65%
C/C(Cl)=C/Cc1c(C)[nH]c2ccc(C)cc2c1=O -1.26%
COc1ccc(C(=O)N(C)C(C)c2nccs2)cc1OC1CCN(C(C)=O)CC1 (configuration not stated) -6.6%
CC1(C)CC2(CC(c3ccccc3)c3ccc(O)cc3O2)NC(=S)N1 (configuration not stated) 0.62%
CC1(C)CC2(CC(c3ccccc3F)c3cc(Cl)c(O)cc3O2)NC(=S)N1 (configuration not stated) 0.09%
Cc1cc(C)c(C(=O)NC2CC(C)(C)Cc3c2cnn3-c2ccccc2)o1 (configuration not stated) 1.78%
O=[N+]([O-])c1ccc(/C=N/Nc2nc(N3CCCCCC3)nc(N3CCCCCC3)n2)o1 10.1%
O=[N+]([O-])c1ccc(-c2ccc(/C=N/Nc3nc(N4CCCC4)nc(N4CCCC4)n3)o2)cc1 -1.43%
COC(=O)C1=C(CS(=O)(=O)c2ccc(Cl)cc2)NC(=O)NC1c1ccc(O)cc1 (configuration not stated) 9.59%
CC(C)N(C(=O)CSc1nnc(-c2cc3ccccc3cc2O)n1Cc1ccco1)C(C)C 9.68%
CC(=O)c1cccc(NC(=O)c2ccoc2C)c1 7.62%
CC1(C)N=C(c2ccccc2)C(=O)N1 1.67%
CC(C)[C@H](NC(=O)c1ccco1)C(=O)OCC(=O)c1ccc2c(c1)NC(=O)CO2 30.8%
COc1cc(C(=O)NNC(=S)NC(=O)c2ccc(F)cc2)cc(OC)c1OC 13.5%
CCc1cc2c(=O)c(-c3nc4ccccc4n3C)c(C)oc2c(CN(CC)CC)c1O -0.78%
CCN(CC)CCn1c2ccccc2c2nc3ccccc3nc21 -1.16%
CC1=CN2C(=N)/C(=C/c3ccc(Sc4ccc(C)cc4)o3)C(=O)N=C2S1 -0.88%
CC1=CN2C(=N)/C(=C/c3ccco3)C(=O)N=C2S1 14.9%
O=C(Nc1cccc2c1[nH]c1ccccc12)C(F)(F)F -2.08%
COc1ccc2c([N+](=O)[O-])c(Cl)[nH]c2c1 21.2%
COc1cc2[nH]c3c(Cl)ncnc3c2cc1OC -0.29%
COc1ccc(C)cc1S(=O)(=O)NCC(c1ccco1)N1CCc2ccccc2C1 (configuration not stated) -3.21%
COc1cccc(C2C(C#N)=C(N)OC3=C2C(=O)CCC3)c1OC(=O)c1ccco1 (configuration not stated) 22.1%
N#CC1=C(N)OC2=C(C(=O)CC(c3ccco3)C2)C1c1ccc(OCc2c(F)cccc2Cl)cc1 (configuration not stated) 13.6% and 14.7%
Cc1ccc(NC(=O)C(C)Sc2nc(-c3ccccc3)cc(=O)[nH]2)cc1 (configuration not stated) -0.75%
O=C1C=C(c2ccccc2)C(c2ccccc2)C1 (configuration not stated) 0.24%
O=C(COc1ccccc1)N1CCN(c2ccccc2)CC1 10.3%
COc1ccc(N2CCN(C(=O)c3ccc(C)cc3Cl)CC2)cc1 6.52%
COc1ccc(N2CCN(C(=O)COc3ccc4ccccc4c3)CC2)cc1 2.55%
Cc1onc(-c2ccccc2Cl)c1C(=O)N1CCN(c2ccccc2)CC1 -3.16%
COc1ccc(C(=O)N2CCN(c3cccc(Cl)c3)CC2)cc1 -2.36%
COc1ccc(N2CCN(C(=O)COC(=O)c3c(-c4ccccc4)noc3C)CC2)cc1 -5.58%
Cc1onc(-c2ccccc2Cl)c1C(=O)N1CCCC1 -6.38%
COc1ccc(S(=O)(=O)N2CCN(C(=O)c3c(-c4ccccc4)noc3C)CC2)cc1 0.45%
